MARV entry inh = Marburg virus entry inhibition; Marburg virus pseudotyped entry inhibition, cell reporter; Potency, µM (titrated, usually from 37.8 µM), for inactives: at the highest dose activity change, negative = inhibition, usual class: inhibitors; actives 1.8% (n = 300,000); calls by dose curve; tested in HEK293 cells; note: potency is the fitted concentration of half-maximal effect
HCMV inh = blocks human cytomegalovirus replication; activity change, negative = inhibition, % at 57.5 µM; AID 1259415; HFF cells, HCMV-luciferase reporter, 72 h; hits give low values; actives 4.5% (n = 410,000); in the data active = activity change below about -60%; inconclusive = no clear call, values can overlap the other calls; inactive = above about -39%
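Two compound doses tested in HFFs infected with HCMV-luciferase, MOI 1 PFU/cell, 72 h at 37C. Lysate luminescence read with OneGlo; data normalized against buffer-only and 10uM Salinomycin inhibitor controls.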
Lassa entry inh = inhibitors of Lassa virus binding or cell entry. Lassa virus pseudotype entry inhibition, cell reporter. Potency, µM (series often up to 37.9 µM), without a hit: top-dose activity change, negative = inhibition, usual class: inhibitors. actives 1.2% (n = 300,000); calls by dose curve; tested in HEK293 cells; note: potency is the fitted concentration of half-maximal effect; nearly all actives have a fitted effect of over 50% in size
VACV Venus inh = vaccinia inhibition (Venus reporter) | actives 0.46% (n = 330,000) | Potency, µM (highest dose often 36.5 µM), inactives show at the highest dose activity change, negative = inhibition, most hits filed as inhibitors | Vaccinia virus Venus reporter expression, fluorescence; calls by dose curve; tested in A549 cells; note: potency is the fitted concentration of half-maximal effect; nearly all actives have a fitted effect of over 30% in size
Vaccinia mCherry = vaccinia inhibition (mCherry reporter). AID 720579. Vaccinia virus mCherry reporter infection, fluorescence. actives 0.63% (n = 310,000). Potency, µM (top dose mostly 36.5 µM), for the others: top-dose activity change, negative = inhibition, actives largely listed as inhibitors; calls by dose curve; tested in A549 cells; note: potency is the fitted concentration of half-maximal effect; nearly all actives have a fitted effect of over 35% in size
HCV inh = HCV inhibition | Huh7.5.1 HCVcc-Cre infection, luciferase reporter, 44 h | Potency, µM (top dose mostly 41.8 µM), for the others: top-dose activity change, negative = inhibition, hits mostly inhibitors | actives 3.4% (n = 340,000) | AID 651820; active = well fitted inhibition curve with a large enough effect; inconclusive = small, poorly fitted or top-dose-only effect, or another doubt; inactive = no such curve, though single readings can be large or run the other way; note: potency is the fitted concentration of half-maximal effect
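Cells (1,000/well) were plated 4 h before compound, then infected with HCVcc-Cre virus (~0.5 moi). After 44 h further culture, infection was read as luciferase luminescence following a 15 min substrate incubation at room temperature.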
* marks the source's active call; other numbers are inactive results; [ ] = another dose, or the depositor's remark. In the library only some 7.8% were active in any assay of this set; here they are far more common. % is set by controls: 0 for no effect and ±100 for the full control effect.

What do the screens show for `Cc1ccc(NC(=O)c2ccc(OCC3CCCO3)cc2)c(C)c1` (stereo not given)?
MARV entry inh: 26%; HCMV inh: 18; Lassa entry inh: 8%; VACV Venus inh: -5%; Vaccinia mCherry: -8%; HCV inh: 18%

Results for COc1ccc2nc(NC(=O)c3ccoc3C)sc2c1 ?
MARV entry inh: inconclusive; HCMV inh: 125; Lassa entry inh: -28%[14.3 µM]; VACV Venus inh: -13%; Vaccinia mCherry: -20%; HCV inh: 14µM*

How did O=C(Nc1nc(-c2ccc(F)c(F)c2)cs1)c1ccc(OCC2CCCO2)cc1 (stereo not given) do in these assays?
MARV entry inh: inconclusive; HCMV inh: -69*; Lassa entry inh: -23%; VACV Venus inh: -19%; Vaccinia mCherry: -24%; HCV inh: inconclusive

What do the screens show for `CCn1c(=O)c2cc(C(=O)NCCc3cc(OC)ccc3OC)sc2c2ccccc21`?
MARV entry inh: -2%[46.1 µM]; HCMV inh: -10; Lassa entry inh: 6%[46.1 µM]; VACV Venus inh: -5%; Vaccinia mCherry: 1%

What do the screens show for `COCC1CCCN(Cc2ccc3c(c2)CN(C(=O)c2ccc(-c4ccc(C)o4)cc2)CCO3)C1` (stereo not given)?
VACV Venus inh: -10%; Vaccinia mCherry: -12%

Results for CCc1ccc(NC(=O)CC(c2cc(OC)c(OC)c(OC)c2)N2Cc3ccccc3C2=O)cc1 (stereo not given) ?
HCMV inh: -1; Lassa entry inh: -11%[46.1 µM]; VACV Venus inh: 1%; Vaccinia mCherry: 17%

What do the screens show for `CC(=O)Nc1cccc(NC(=O)CSc2ccc(-c3ccccn3)nn2)c1`?
MARV entry inh: -23%; HCMV inh: inconclusive; Lassa entry inh: inconclusive; VACV Venus inh: inconclusive; Vaccinia mCherry: inconclusive; HCV inh: inconclusive

Results for O=C(CCN1CCc2ccccc2C1)c1ccc2c(c1)OCCO2 ?
MARV entry inh: -12%; Lassa entry inh: inconclusive; HCV inh: 10µM*

Results for C[C@H](CO)N1C[C@H](C)[C@@H](CN(C)C(=O)Nc2ccccc2)Oc2c(NS(=O)(=O)c3cn(C)cn3)cccc2C1=O ?
HCMV inh: -11; VACV Venus inh: -21%; Vaccinia mCherry: inactive; HCV inh: 23%

Results for O=C(c1ccc2c(c1)CCN2S(=O)(=O)c1ccc(Cl)cc1)N1CCN(c2ccccc2F)CC1 ?
MARV entry inh: 1%[46.1 µM]; HCMV inh: -21; Lassa entry inh: -16%[46.1 µM]; VACV Venus inh: -8%; Vaccinia mCherry: -11%

Results for CCOc1ccc(CCNC(=O)C2=C(C)C(=O)OC23CCCCC3)cc1 ?
MARV entry inh: -2%[46.1 µM]; HCMV inh: -30; Lassa entry inh: 0%[46.1 µM]; VACV Venus inh: -10%; Vaccinia mCherry: -17%

What do the screens show for `COc1cc2nc(N3CCCCC3)nc(NC(C)C)c2cc1OC`?
VACV Venus inh: inconclusive; Vaccinia mCherry: -19%

Results for N/C(=N\OC(=O)c1ccc2ccccc2c1)c1ccccn1 ?
MARV entry inh: inconclusive; HCMV inh: -83*; Lassa entry inh: inconclusive; VACV Venus inh: -9%; Vaccinia mCherry: -10%; HCV inh: 6%

What do the screens show for `C(=N/n1c2ccccc2c2ccccc21)/c1ccco1`?
MARV entry inh: -23%[46.1 µM]; HCMV inh: 43; Lassa entry inh: -2%; VACV Venus inh: inconclusive; HCV inh: 8.9µM*

Results for Cc1ccc(C)c(N2CCN(C3CCCC(C)C3)CC2)c1 (stereo not given) ?
MARV entry inh: 5µM*; HCMV inh: -35; Lassa entry inh: inconclusive; VACV Venus inh: -13%; Vaccinia mCherry: -29%; HCV inh: -22%

What do the screens show for `CCOC(=O)c1cc(-c2ccc(N3CCOCC3)cc2)nn1-c1ccccc1`?
MARV entry inh: inconclusive; HCMV inh: 13; Lassa entry inh: inconclusive; VACV Venus inh: -25%; Vaccinia mCherry: -5%; HCV inh: inconclusive

What do the screens show for `Cc1c(C)c2cc3c(c(C)c2oc1=O)OCN(CCc1ccc(F)cc1)C3`?
MARV entry inh: 8%[46.1 µM]; HCMV inh: -37; Lassa entry inh: 15%[46.1 µM]; VACV Venus inh: -2%; Vaccinia mCherry: -8%

What do the screens show for `Cc1ccc(C)n1C1C(=O)N(Cc2ccc(C(C)C)cc2)c2ccc(OC(F)(F)F)cc21` (stereo not given)?
HCMV inh: -27

How did Cn1cc(CCNCc2cn[nH]c2-c2ccc(-c3ccccc3)cc2)cn1 do in these assays?
MARV entry inh: inconclusive; HCMV inh: 33; Lassa entry inh: inconclusive; VACV Venus inh: -13%; Vaccinia mCherry: -21%; HCV inh: -25%

Results for COC(=O)C1CCN(Cc2ccc3c(c2)CN(C(=O)C2CCCN(c4ccccn4)C2)CCO3)CC1 (stereo not given) ?
VACV Venus inh: -4%; Vaccinia mCherry: inactive

What do the screens show for `CC(=NNc1cc(C)c2ccccc2n1)c1ccccn1`?
HCMV inh: -98*

How did O=C(Nc1ccc(Oc2ccc(NC(=O)Nc3ccccc3Cl)cc2)cc1)Nc1ccccc1Cl do in these assays?
MARV entry inh: inconclusive; HCMV inh: -62*; Lassa entry inh: inconclusive; VACV Venus inh: -16%; Vaccinia mCherry: -14%; HCV inh: inconclusive

How did Cc1nc2ccc(C(=O)N3CCOc4ccc(CN5CCOCC5)cc4C3)cc2nc1C do in these assays?
VACV Venus inh: 14%; Vaccinia mCherry: -4%

Results for Cc1ncc2c(c1CNC(=O)c1cncs1)CCN(C(=O)c1ccc(-c3ccccc3)cc1)C2 ?
VACV Venus inh: -12%; Vaccinia mCherry: -19%

Results for COc1cccc(/C=N/n2c(N)c(S(=O)(=O)c3cccs3)c3nc4ccccc4nc32)c1 ?
MARV entry inh: -1%; HCMV inh: -62*; Lassa entry inh: 1%; HCV inh: -17%

How did CC(CCc1ccccc1)NC(=O)COC(=O)c1ccc(S(C)(=O)=O)c([N+](=O)[O-])c1 (stereo not given) do in these assays?
MARV entry inh: inconclusive; HCMV inh: -99*; Lassa entry inh: inconclusive; VACV Venus inh: inconclusive; Vaccinia mCherry: inconclusive; HCV inh: inconclusive

Results for CCC(=O)Nc1nonc1-c1nc2ccccc2n1Cc1cccc2ccccc12 ?
MARV entry inh: inconclusive; HCMV inh: -104*; Lassa entry inh: inconclusive; VACV Venus inh: inconclusive; Vaccinia mCherry: inconclusive; HCV inh: inconclusive

What do the screens show for `COc1ccc(C2=NC(c3ccncc3)=Nc3ccc(OC)cc3N2)cc1`?
MARV entry inh: inconclusive; HCMV inh: 22; Lassa entry inh: -5%[46.1 µM]; VACV Venus inh: -15%; Vaccinia mCherry: -17%

Results for COc1cc(C(=O)Nc2nc(C)c(Cc3ccc4c(c3)OCO4)s2)cc(OC)c1OC ?
MARV entry inh: -42%; HCMV inh: -2; Lassa entry inh: inconclusive; HCV inh: 10µM*

What do the screens show for `COc1ccc(NC(=S)Nc2ccc(OCc3ccccc3)cc2)c(OC)c1`?
MARV entry inh: inconclusive; HCMV inh: -76*; Lassa entry inh: -10%; VACV Venus inh: -13%; Vaccinia mCherry: -4%; HCV inh: inconclusive

How did CCN(CC)c1ccc(/C=C(\C#N)C(=O)NCc2ccccc2)cc1 do in these assays?
MARV entry inh: 3%; Lassa entry inh: inconclusive; VACV Venus inh: -14%; Vaccinia mCherry: inconclusive; HCV inh: 25µM*

How did C=CC[n+]1c(-c2ccc(Cl)cc2Cl)csc1Nc1c(C)n(C)n(-c2ccccc2)c1=O do in these assays?
MARV entry inh: inconclusive; HCMV inh: -87*; Lassa entry inh: inconclusive; VACV Venus inh: inconclusive; Vaccinia mCherry: inconclusive; HCV inh: 13µM*

What do the screens show for `O=C(Cn1c(=O)n(Cc2nc(-c3ccccc3)no2)c(=O)c2cc3c(cc21)OCO3)Nc1cccc(C(F)(F)F)c1`?
HCMV inh: -3; Lassa entry inh: 27%[46.1 µM]; VACV Venus inh: 3%; Vaccinia mCherry: -3%

High-throughput results deposited in PubChem BioAssay by National Center for Advancing Translational Sciences (NCATS).
